# Records with an inconclusive call do not appear. Active and inactive are the calls of the source. The calls were made as follows, unless noted: active = hit-call score of the fitted dose curve at least 0.9, where 1 is the maximum; inactive = score below 0.9.
# Assay: CCTE_Mundy_HCI_Cortical_Synap_Neur_Matur_NeuriteLength: CCTE's Synaptogenesis and Neurite Maturation Assay in rat cortical cells for Neurite Length, Mundy Lab (AID 2284214)
# Conditions: not given
# Outline: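 Neurite length in rat primary cortical cultures is imaged after MAP2, synaptophysin and Hoechst staining. Dosing starts DIV 7, ending DIV 12; DMSO serves as negative control and baseline.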
Structure (SMILES),outcome,AC50
CCCCOC(=O)c1ccccc1C(=O)OCc1ccccc1,inactive,–
CC(C)COC(=O)c1ccccc1C(=O)OCC(C)C,–,80.2 µM (active)
ClC1=C(Cl)C2(Cl)C3C(Cl)C=CC3C1(Cl)C2(Cl)Cl (stereo not drawn),–,13.4 µM (active)
COC(=O)Nc1nc2ccccc2[nH]1,–,4.05 µM (active)
COP(=S)(OC)SCN1C(=O)c2ccccc2C1=O,inactive,–
Nc1cc(Cl)cc(C(=O)O)c1Cl,inactive,–
CNC(=O)Oc1cccc2c1OC(C)(C)C2,inactive,–
CCC[CH2][Sn]([Cl])([CH2]CCC)[CH2]CCC,–,0.0468 µM (active)
[O-][Cl+]O,inactive,–
CC(C)(C)C(O)(CCc1ccc(Cl)cc1)Cn1cncn1 (stereo not drawn),–,10.2 µM (active)
CN(C)[C@@H]1C(=O)C(C(N)=O)=C(O)[C@@]2(O)C(=O)C3=C(O)c4c(O)cccc4[C@@](C)(O)[C@H]3C[C@@H]12,inactive,–
OCCOCCO,inactive,–

# Assay: CCTE_Mundy_HCI_Cortical_Synap_Neur_Matur_NeuriteSpotCountPerNeuron: CCTE's Synaptogenesis and Neurite Maturation Assay in rat cortical cells for Neurite Spot Count per Neuron Count, Mundy Lab (AID 2284215)
# Conditions: not given
# Outline: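 Rat primary cortical cultures given AraC at DIV 5, dosed from DIV 7 to DIV 12 with media change. Fixed, stained for MAP2, synaptophysin and Hoechst; neurite-associated synaptophysin puncta per neuron quantified by high-content imaging versus DMSO.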
Structure (SMILES),outcome,AC50
CCCCOC(=O)c1ccccc1C(=O)OCc1ccccc1,inactive,–
CC(C)COC(=O)c1ccccc1C(=O)OCC(C)C,–,77.8 µM (active)
ClC1=C(Cl)C2(Cl)C3C(Cl)C=CC3C1(Cl)C2(Cl)Cl (stereo not drawn),–,10.5 µM (active)
COC(=O)Nc1nc2ccccc2[nH]1,inactive,–
COP(=S)(OC)SCN1C(=O)c2ccccc2C1=O,inactive,–
Nc1cc(Cl)cc(C(=O)O)c1Cl,inactive,–
CNC(=O)Oc1cccc2c1OC(C)(C)C2,inactive,–
CCC[CH2][Sn]([Cl])([CH2]CCC)[CH2]CCC,–,0.037 µM (active)
[O-][Cl+]O,inactive,–
CC(C)(C)C(O)(CCc1ccc(Cl)cc1)Cn1cncn1 (stereo not drawn),inactive,–
CN(C)[C@@H]1C(=O)C(C(N)=O)=C(O)[C@@]2(O)C(=O)C3=C(O)c4c(O)cccc4[C@@](C)(O)[C@H]3C[C@@H]12,inactive,–
OCCOCCO,inactive,–

# Assay: TAMU_PeakParms_SingleDonor1434_Chronotropy: Texas A&M University (TAMU) 1.5-hr Human Induced Pluripotent Stem Cell (iPSC)-derived Cardiomyocytes Calcium (Ca+2) Flux Assay for Cardiotoxicity: Chronotropy (changes in peak frequency) (AID 2284217)
# Conditions: actives raise or lower the signal
# Outline: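 Using fluorescent Ca2+ flux, average beats per second are measured in human iPSC-derived cardiomyocytes treated 90 min (0.5% DMSO vehicle, 0.2–100 uM). Non-beating data points are removed; activity is modeled in both directions relative to DMSO controls.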
Structure (SMILES),outcome,AC50
ClC1=C(Cl)[C@]2(Cl)[C@H]3[C@H]([C@@H]4C=C[C@H]3C4)[C@@]1(Cl)C2(Cl)Cl,inactive,–
ClC1=C(Cl)C2(Cl)C3C(Cl)C=CC3C1(Cl)C2(Cl)Cl (stereo not drawn),inactive,–
C1=Cc2cccc3cccc1c23,–,50 µM (active)
O=P(OCCCl)(OCCCl)OCCCl,inactive,–
CCCCCCCCn1sccc1=O,inactive,–
Clc1ccc(C(c2ccc(Cl)cc2)C(Cl)(Cl)Cl)cc1,inactive,–
CC(C)(C)C(O)(CCc1ccc(Cl)cc1)Cn1cncn1 (stereo not drawn),inactive,–

# Assay: CCTE_Mundy_HCI_Cortical_Synap_Neur_Matur_SynapseCount: CCTE's Synaptogenesis and Neurite Maturation Assay in rat cortical cells for Synapse Count, Mundy Lab (AID 2284218)
# Conditions: not given
# Outline: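 Synapse count per neuron is measured in rat cortical neurons exposed to chemicals between DIV 7 and DIV 12, with glial growth arrested by AraC at DIV 5. Synaptophysin and MAP2 staining is imaged automatically; activity is fitted relative to DMSO.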
Structure (SMILES),outcome,AC50
CCCCOC(=O)c1ccccc1C(=O)OCc1ccccc1,inactive,–
CC(C)COC(=O)c1ccccc1C(=O)OCC(C)C,–,79.6 µM (active)
ClC1=C(Cl)C2(Cl)C3C(Cl)C=CC3C1(Cl)C2(Cl)Cl (stereo not drawn),–,10.6 µM (active)
COC(=O)Nc1nc2ccccc2[nH]1,inactive,–
COP(=S)(OC)SCN1C(=O)c2ccccc2C1=O,inactive,–
Nc1cc(Cl)cc(C(=O)O)c1Cl,inactive,–
CNC(=O)Oc1cccc2c1OC(C)(C)C2,inactive,–
CCC[CH2][Sn]([Cl])([CH2]CCC)[CH2]CCC,–,0.0569 µM (active)
[O-][Cl+]O,inactive,–
CC(C)(C)C(O)(CCc1ccc(Cl)cc1)Cn1cncn1 (stereo not drawn),inactive,–
CN(C)[C@@H]1C(=O)C(C(N)=O)=C(O)[C@@]2(O)C(=O)C3=C(O)c4c(O)cccc4[C@@](C)(O)[C@H]3C[C@@H]12,inactive,–
OCCOCCO,inactive,–

# Assay: CCTE_Mundy_HCI_hN2_NOG_NeuriteCount: CCTE's Neurite Outgrowth Assay in human hN2 cells for Neurite Count, Mundy Lab (AID 2284219; active = hit-call score of the fitted dose curve at least 0.9, where 1 is the maximum)
# Conditions: not given
# Outline: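 In this morphology assay, hNP1-derived neurons received test chemical 2 h post-plating and were fixed two days later in warm paraformaldehyde/sucrose containing Hoechst 33342. Neurites, labelled by rabbit anti-βIII-tubulin (1:800) and Alexa Fluor-488 (1:500), were counted automatically.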
Structure (SMILES),AC50,outcome
ClC1=C(Cl)C2(Cl)C3C(Cl)C=CC3C1(Cl)C2(Cl)Cl (stereo not drawn),5 µM (active),–
COP(=S)(OC)SCN1C(=O)c2ccccc2C1=O,33.5 µM (active),–
Nc1cc(Cl)cc(C(=O)O)c1Cl,–,inactive
OCCOCCO,–,inactive

# Assay: CCTE_Mundy_HCI_hN2_NOG_NeuriteLength: CCTE's Neurite Outgrowth Assay in human hN2 cells for Neurite Length, Mundy Lab (AID 2284220; active = hit-call score of the fitted dose curve at least 0.9, where 1 is the maximum)
# Conditions: not given
# Outline: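 Read-out is neurite length from high-content imaging of βIII-tubulin/Alexa Fluor-488-labelled neurons, referenced to DMSO controls.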
Structure (SMILES),AC50,outcome
ClC1=C(Cl)C2(Cl)C3C(Cl)C=CC3C1(Cl)C2(Cl)Cl (stereo not drawn),4.18 µM (active),–
COP(=S)(OC)SCN1C(=O)c2ccccc2C1=O,31.1 µM (active),–
Nc1cc(Cl)cc(C(=O)O)c1Cl,–,inactive
CC(C)(C)C(O)(CCc1ccc(Cl)cc1)Cn1cncn1 (stereo not drawn),–,inactive
OCCOCCO,–,inactive

# Assay: CCTE_Mundy_HCI_hN2_NOG_NeuronCount: CCTE's Neurite Outgrowth Assay in human hN2 cells for Neuron Count, Mundy Lab (AID 2284221; active = hit-call score of the fitted dose curve at least 0.9, where 1 is the maximum)
# Conditions: not given
# Procedure: CCTE_Mundy_HCI_hN2_NOG is a multiplexed, cell-based-readout assay that uses immature neurons derived from hNP1 neuroprogenitor cells with measurements taken at 50.33 hours after chemical dosing in a microplate: 96-well plate.CCTE_Mundy_HCI_hN2_NOG_NeuronCount is one of four components of the CCTE_Mundy_HCI_hN2_NOG assay. It measures cell viability related to number of neurons using High Content Imaging of fluorescently labelled markers.[…] Using a type of morphology reporter, loss -of-signal activity can be used to understand developmental effects.
# Exposure starts 2 hours post-plating by adding 10 ul of the working solution to 90 ul of media in the wells for a 1/10 dilution. Forty-eight hours after chemical treatment cells are fixed by direct addition of 100 ul of warm (37C) Dulbecco's phosphate buffered saline (DPBS) fixative solution containing 8% paraformaldehyde, 8% sucrose, and 0.1% of 3 mg/ml Hoechst 33342 into each well. Primary antibodies are prepared by dilution in Immunocytochemical Staining Buffer (ISB), 10X Dulbecco's PBS, 0.1% Saponin, 5% Bovine Serum Albumin, 0.5% NaN3 (Sodium Azide) and betaIII-tubulin (rabbit anti-betaIII-tubulin, 1:800) followed by Alexa Fluor-488 secondary (1:500) to label neuronal cell bodies and neurites. A Cellomics ArrayScan VTi HCS Reader is used for automated image acquisition and analysis of neurite outgrowth.
Structure (SMILES),AC50,outcome
ClC1=C(Cl)C2(Cl)C3C(Cl)C=CC3C1(Cl)C2(Cl)Cl (stereo not drawn),2.86 µM (active),–
COP(=S)(OC)SCN1C(=O)c2ccccc2C1=O,23.1 µM (active),–
Nc1cc(Cl)cc(C(=O)O)c1Cl,–,inactive
OCCOCCO,–,inactive

# Assay: CCTE_Mundy_HCI_Cortical_Synap_Neur_Matur_NeuriteCount: CCTE's Synaptogenesis and Neurite Maturation Assay in rat cortical cells for Neurite Count, Mundy Lab (AID 2284222);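 as to outcome: exposure from day 7 to day 12 in vitro with readout at day 12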
# Conditions: not given
# Outline: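 In this multiplexed morphology readout, rat primary cortical neurons are fixed at DIV 12 following dosing at DIV 7 and stained for MAP2, synaptophysin and nuclei. High-content image analysis yields neurite count.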
Structure (SMILES),outcome,AC50
CCCCOC(=O)c1ccccc1C(=O)OCc1ccccc1,inactive,–
CC(C)COC(=O)c1ccccc1C(=O)OCC(C)C,–,88.7 µM (active)
ClC1=C(Cl)C2(Cl)C3C(Cl)C=CC3C1(Cl)C2(Cl)Cl (stereo not drawn),–,14.9 µM (active)
COC(=O)Nc1nc2ccccc2[nH]1,inactive,–
COP(=S)(OC)SCN1C(=O)c2ccccc2C1=O,inactive,–
Nc1cc(Cl)cc(C(=O)O)c1Cl,inactive,–
CNC(=O)Oc1cccc2c1OC(C)(C)C2,inactive,–
CCC[CH2][Sn]([Cl])([CH2]CCC)[CH2]CCC,inactive,–
[O-][Cl+]O,inactive,–
CC(C)(C)C(O)(CCc1ccc(Cl)cc1)Cn1cncn1 (stereo not drawn),inactive,–
CN(C)[C@@H]1C(=O)C(C(N)=O)=C(O)[C@@]2(O)C(=O)C3=C(O)c4c(O)cccc4[C@@](C)(O)[C@H]3C[C@@H]12,inactive,–
OCCOCCO,inactive,–
